# Legend:
# Experiment in all cases: DAPPL (digital affinity profiling via proximity ligation, sequencing); 10 mM Tris-HCl pH 7.5, 50 mM NaCl, 1 mM DTT, 4% glycerol, room temperature, 30 min; GST-TFs on glutathione beads, 16-mer random dsDNA library, 0.1% formaldehyde crosslink after washing; high values mean tight binding
# FEV = target: T1, FEV (Homo sapiens, UniProt Q99581 1-238); settings: protein: recombinant; tags: N-terminal GST; dsDNA, one strand shown
# T1 sequence: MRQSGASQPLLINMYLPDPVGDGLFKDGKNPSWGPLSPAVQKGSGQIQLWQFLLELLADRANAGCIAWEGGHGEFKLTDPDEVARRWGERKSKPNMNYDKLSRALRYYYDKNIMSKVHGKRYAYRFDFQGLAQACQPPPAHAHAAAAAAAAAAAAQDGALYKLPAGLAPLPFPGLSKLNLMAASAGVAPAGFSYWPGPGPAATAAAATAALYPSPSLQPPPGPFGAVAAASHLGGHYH
# How it was run: (§1)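 Binding signal is each hexamer's read frequency for a factor divided by its frequency in the tag-only sample. The factors were GST-fused human transcription factors from yeast, captured on glutathione beads, DNA-barcoded and pooled with that sample. Pools were incubated with 200 nmole of a random double-stranded 16-mer DNA library in Tris/NaCl/DTT/glycerol buffer at room temperature for 30 min, then washed, crosslinked with 0.1% formaldehyde, proximity-ligated with BsaI/T4 ligase (1 h, 37 °C), PCR-amplified and sequenced on an Illumina NextSeq500.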
# ETV5 = ETV5 (Homo sapiens, UniProt P41161 1-510); settings: protein: recombinant; tags: N-terminal GST; dsDNA, one strand shown
# How it was run: as §1
# HSF1 = HSF1 (Homo sapiens, UniProt Q00613 1-529); settings: protein: recombinant; tags: N-terminal GST; chain copies: 3; dsDNA, one strand shown
# How it was run: as §1
# SPIC = target: T2, SPIC (Homo sapiens, UniProt Q8N5J4 1-248); settings: protein: recombinant; tags: N-terminal GST; dsDNA, one strand shown
# T2 sequence: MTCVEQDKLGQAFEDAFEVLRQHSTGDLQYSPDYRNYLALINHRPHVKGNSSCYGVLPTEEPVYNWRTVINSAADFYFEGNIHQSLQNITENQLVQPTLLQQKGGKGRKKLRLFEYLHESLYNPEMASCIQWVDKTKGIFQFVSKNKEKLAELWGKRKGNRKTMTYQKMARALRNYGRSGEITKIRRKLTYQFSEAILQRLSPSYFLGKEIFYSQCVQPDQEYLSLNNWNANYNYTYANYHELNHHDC
# How it was run: as §1
# ELF4 = ELF4 (Homo sapiens, UniProt Q99607 1-663); settings: protein: recombinant; tags: N-terminal GST; dsDNA, one strand shown
# How it was run: as §1
# ELK4 = target: T3, ELK4 (Homo sapiens, UniProt P28324-2 1-405); settings: protein: recombinant; tags: N-terminal GST; dsDNA, one strand shown
# T3 sequence: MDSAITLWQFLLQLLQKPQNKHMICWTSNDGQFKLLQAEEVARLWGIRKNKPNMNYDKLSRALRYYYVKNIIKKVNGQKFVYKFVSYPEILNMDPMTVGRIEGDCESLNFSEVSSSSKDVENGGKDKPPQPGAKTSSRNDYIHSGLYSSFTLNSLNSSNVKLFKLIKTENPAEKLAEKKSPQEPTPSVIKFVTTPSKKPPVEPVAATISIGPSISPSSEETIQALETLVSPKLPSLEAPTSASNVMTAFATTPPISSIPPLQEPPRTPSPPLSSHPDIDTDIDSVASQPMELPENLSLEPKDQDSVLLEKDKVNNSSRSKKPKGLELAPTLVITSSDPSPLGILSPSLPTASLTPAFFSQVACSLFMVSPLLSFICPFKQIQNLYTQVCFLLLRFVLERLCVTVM
# How it was run: as §1
# ETV2 = target: T4, ETV2 (Homo sapiens, UniProt O00321 1-342); settings: protein: recombinant; tags: N-terminal GST; dsDNA, one strand shown
# T4 sequence: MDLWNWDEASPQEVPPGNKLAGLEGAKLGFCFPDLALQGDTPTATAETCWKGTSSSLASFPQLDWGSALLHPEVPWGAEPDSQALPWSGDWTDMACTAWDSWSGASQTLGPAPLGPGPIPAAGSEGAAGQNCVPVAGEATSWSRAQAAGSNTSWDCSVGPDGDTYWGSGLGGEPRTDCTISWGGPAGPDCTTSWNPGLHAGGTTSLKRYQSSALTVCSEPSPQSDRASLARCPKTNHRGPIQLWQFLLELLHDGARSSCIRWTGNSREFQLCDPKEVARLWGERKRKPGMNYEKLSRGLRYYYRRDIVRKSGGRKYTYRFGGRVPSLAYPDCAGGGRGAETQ
# How it was run: as §1
# ELF3 = target: T5, ELF3 (Homo sapiens, UniProt P78545 1-371); settings: protein: recombinant; tags: N-terminal GST; dsDNA, one strand shown
# T5 sequence: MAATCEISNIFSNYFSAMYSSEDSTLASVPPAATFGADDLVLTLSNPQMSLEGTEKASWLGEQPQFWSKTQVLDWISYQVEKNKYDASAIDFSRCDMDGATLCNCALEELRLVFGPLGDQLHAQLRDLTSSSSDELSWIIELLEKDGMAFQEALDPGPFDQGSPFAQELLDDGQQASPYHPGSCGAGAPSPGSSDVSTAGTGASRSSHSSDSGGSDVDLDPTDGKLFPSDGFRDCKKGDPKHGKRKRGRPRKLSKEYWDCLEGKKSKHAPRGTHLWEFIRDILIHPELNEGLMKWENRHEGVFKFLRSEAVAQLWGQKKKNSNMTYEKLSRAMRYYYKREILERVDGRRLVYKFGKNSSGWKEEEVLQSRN
# How it was run: as §1
# CRX = CRX (Homo sapiens, UniProt O43186 1-299); settings: protein: recombinant; tags: N-terminal GST; dsDNA, one strand shown
# How it was run: as §1
# ETV1 = ETV1 (Homo sapiens, UniProt P50549 1-477); settings: protein: recombinant; tags: N-terminal GST; dsDNA, one strand shown
# How it was run: as §1
# ERF = target: T6, ERF (Homo sapiens, UniProt P50548 1-548); settings: protein: recombinant; tags: N-terminal GST; dsDNA, one strand shown
# T6 sequence: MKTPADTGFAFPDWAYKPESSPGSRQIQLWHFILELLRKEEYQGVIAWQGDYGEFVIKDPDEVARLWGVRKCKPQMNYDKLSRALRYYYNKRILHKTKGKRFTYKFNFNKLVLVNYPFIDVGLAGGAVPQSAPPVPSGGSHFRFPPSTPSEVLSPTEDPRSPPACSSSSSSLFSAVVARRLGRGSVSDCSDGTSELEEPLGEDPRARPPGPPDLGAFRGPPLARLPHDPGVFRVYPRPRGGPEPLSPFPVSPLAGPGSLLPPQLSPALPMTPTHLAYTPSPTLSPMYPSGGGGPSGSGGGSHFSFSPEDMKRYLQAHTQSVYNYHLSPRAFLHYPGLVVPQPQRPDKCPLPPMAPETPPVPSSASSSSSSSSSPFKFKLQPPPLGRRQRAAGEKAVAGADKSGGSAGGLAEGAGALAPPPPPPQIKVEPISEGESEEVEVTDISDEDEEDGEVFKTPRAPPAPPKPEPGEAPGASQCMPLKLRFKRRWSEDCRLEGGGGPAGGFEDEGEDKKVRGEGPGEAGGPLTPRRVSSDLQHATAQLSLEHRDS
# How it was run: as §1
# ETV3L = target: T7, ETV3L (Homo sapiens, UniProt Q6ZN32 1-361); settings: protein: recombinant; tags: N-terminal GST; dsDNA, one strand shown
# T7 sequence: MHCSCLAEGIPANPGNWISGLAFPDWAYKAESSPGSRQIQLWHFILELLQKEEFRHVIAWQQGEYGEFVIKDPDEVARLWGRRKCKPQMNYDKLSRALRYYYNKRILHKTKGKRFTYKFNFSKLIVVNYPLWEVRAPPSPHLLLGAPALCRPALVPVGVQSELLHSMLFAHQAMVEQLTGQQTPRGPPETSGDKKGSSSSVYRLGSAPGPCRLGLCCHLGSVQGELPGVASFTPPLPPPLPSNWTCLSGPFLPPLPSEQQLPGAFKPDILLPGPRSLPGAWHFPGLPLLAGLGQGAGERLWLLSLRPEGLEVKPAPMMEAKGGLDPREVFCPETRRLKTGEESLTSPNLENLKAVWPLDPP
# How it was run: as §1
# ETS2 = target: T8, ETS2 (Homo sapiens, UniProt P15036 1-469); settings: protein: recombinant; tags: N-terminal GST; dsDNA, one strand shown
# T8 sequence: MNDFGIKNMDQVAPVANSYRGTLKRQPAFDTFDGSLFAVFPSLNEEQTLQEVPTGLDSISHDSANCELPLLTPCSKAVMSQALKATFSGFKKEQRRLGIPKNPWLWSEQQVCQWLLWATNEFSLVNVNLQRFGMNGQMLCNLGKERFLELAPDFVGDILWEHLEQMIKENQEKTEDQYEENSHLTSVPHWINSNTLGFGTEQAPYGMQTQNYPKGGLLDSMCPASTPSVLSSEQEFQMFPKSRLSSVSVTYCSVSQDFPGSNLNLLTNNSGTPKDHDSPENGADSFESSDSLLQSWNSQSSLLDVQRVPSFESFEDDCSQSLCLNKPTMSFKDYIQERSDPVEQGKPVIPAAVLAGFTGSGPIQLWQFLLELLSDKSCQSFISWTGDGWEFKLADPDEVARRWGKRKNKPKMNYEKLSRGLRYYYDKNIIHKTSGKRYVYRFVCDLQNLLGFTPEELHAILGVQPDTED
# How it was run: as §1
# SPDEF = target: T9, SPDEF (Homo sapiens, UniProt O95238 1-335); settings: protein: recombinant; tags: N-terminal GST; dsDNA, one strand shown
# T9 sequence: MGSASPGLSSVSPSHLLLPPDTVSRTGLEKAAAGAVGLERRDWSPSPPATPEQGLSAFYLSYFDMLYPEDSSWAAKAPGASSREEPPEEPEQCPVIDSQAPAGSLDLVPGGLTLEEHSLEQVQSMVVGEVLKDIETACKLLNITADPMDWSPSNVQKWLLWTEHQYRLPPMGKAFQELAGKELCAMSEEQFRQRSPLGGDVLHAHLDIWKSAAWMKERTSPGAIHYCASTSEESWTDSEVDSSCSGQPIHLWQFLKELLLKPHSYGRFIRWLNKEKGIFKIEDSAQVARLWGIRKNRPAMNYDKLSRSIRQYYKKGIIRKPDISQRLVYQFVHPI
# How it was run: as §1
# ETV7 = target: T10, ETV7 (Homo sapiens, UniProt Q9Y603 1-341); settings: protein: recombinant; tags: N-terminal GST; dsDNA, one strand shown
# T10 sequence: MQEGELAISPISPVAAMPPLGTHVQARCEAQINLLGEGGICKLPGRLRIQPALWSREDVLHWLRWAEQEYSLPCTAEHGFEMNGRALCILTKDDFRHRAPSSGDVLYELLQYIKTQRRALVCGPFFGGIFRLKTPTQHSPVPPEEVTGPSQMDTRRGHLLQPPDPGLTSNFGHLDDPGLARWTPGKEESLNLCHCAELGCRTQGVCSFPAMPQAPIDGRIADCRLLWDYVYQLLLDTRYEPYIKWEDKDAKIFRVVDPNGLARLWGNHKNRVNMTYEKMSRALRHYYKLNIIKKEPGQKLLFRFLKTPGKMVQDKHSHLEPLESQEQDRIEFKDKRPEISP
# How it was run: as §1
# ELF5 = target: T11, ELF5 (Homo sapiens, UniProt Q9UKW6-2 1-255); settings: protein: recombinant; tags: N-terminal GST; dsDNA, one strand shown
# T11 sequence: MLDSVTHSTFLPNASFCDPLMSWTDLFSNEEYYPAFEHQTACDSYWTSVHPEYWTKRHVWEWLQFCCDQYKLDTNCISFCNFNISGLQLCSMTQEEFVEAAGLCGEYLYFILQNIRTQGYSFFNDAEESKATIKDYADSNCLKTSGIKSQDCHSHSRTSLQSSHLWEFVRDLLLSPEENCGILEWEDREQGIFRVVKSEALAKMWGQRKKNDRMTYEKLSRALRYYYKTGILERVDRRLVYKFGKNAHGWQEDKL
# How it was run: as §1
# ETV3 = target: T12, ETV3 (Homo sapiens, UniProt P41162-2 1-143); settings: protein: recombinant; tags: N-terminal GST; dsDNA, one strand shown
# T12 sequence: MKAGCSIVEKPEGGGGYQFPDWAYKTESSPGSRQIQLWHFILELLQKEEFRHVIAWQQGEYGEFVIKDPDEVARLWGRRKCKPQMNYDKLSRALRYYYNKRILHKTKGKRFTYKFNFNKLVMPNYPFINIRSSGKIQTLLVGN
# How it was run: as §1
# ETV6 = ETV6 (Homo sapiens, UniProt P41212 1-452); settings: protein: recombinant; tags: N-terminal GST; dsDNA, one strand shown
# How it was run: as §1
# HSF1, sequence (Q00613 whole entry): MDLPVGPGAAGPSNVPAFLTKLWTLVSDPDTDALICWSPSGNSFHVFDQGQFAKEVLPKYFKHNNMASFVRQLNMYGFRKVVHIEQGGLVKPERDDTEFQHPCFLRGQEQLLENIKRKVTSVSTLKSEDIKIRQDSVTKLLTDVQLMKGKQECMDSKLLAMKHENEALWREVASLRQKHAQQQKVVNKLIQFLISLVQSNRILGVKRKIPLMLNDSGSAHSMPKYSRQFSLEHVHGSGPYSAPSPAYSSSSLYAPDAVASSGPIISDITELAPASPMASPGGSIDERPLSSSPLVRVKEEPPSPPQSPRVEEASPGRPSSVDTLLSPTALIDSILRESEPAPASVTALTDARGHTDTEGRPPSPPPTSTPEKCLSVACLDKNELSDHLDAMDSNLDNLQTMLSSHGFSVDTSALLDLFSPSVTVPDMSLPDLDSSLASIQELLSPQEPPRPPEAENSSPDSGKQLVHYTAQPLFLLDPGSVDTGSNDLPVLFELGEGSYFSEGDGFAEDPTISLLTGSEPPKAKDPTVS
# CRX, sequence (O43186 whole entry): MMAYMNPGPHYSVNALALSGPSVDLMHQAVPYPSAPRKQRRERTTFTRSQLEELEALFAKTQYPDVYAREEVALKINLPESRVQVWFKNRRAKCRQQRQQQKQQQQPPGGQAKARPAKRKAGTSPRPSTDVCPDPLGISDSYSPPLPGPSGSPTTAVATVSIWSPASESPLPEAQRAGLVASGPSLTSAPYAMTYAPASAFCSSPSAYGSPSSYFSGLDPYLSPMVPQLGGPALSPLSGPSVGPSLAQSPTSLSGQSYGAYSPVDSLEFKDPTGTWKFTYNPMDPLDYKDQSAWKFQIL
# ETV5, sequence (P41161 whole entry): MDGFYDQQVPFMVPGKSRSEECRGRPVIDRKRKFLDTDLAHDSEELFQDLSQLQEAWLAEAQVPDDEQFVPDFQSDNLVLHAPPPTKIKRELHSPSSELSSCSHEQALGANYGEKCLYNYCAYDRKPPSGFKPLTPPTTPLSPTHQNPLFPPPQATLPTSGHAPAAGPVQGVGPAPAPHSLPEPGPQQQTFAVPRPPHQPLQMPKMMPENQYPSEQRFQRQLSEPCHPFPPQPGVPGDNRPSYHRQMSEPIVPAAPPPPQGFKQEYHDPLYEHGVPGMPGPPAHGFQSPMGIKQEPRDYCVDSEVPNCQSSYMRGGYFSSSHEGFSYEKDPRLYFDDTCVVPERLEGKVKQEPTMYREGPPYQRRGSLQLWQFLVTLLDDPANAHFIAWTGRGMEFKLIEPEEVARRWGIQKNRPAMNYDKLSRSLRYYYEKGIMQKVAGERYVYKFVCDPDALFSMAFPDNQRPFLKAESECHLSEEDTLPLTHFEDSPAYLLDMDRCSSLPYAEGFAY
# ETV1, sequence (P50549 whole entry): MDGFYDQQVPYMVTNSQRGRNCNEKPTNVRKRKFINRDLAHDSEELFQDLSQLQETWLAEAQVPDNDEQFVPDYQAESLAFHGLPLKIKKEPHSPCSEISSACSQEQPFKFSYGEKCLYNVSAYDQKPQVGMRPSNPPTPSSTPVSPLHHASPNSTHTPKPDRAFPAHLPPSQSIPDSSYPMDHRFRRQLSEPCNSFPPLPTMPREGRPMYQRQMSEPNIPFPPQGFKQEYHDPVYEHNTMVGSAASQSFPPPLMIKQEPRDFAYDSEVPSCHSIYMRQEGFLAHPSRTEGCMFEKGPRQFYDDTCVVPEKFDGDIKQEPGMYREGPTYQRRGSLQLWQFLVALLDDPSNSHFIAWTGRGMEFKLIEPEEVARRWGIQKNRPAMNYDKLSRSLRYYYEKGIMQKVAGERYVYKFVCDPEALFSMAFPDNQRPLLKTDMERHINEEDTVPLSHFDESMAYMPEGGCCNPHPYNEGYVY
# ELF4, sequence (Q99607 whole entry): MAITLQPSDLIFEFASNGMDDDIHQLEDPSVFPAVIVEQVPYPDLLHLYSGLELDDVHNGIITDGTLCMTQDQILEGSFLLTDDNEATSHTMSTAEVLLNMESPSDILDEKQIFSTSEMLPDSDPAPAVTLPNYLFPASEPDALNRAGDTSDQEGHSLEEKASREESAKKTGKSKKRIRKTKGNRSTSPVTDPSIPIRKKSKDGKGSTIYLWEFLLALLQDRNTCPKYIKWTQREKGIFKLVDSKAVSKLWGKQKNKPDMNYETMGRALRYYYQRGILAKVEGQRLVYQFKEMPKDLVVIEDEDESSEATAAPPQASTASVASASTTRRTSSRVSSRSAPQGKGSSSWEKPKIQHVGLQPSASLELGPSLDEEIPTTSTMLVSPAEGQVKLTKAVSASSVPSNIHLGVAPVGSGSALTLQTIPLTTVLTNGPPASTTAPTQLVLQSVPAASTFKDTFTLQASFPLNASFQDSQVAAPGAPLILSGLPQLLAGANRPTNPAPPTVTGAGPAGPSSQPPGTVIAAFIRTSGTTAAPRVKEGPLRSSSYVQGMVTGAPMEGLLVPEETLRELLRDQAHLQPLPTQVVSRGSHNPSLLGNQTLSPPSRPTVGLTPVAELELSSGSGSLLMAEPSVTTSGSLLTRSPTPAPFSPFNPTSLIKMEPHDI
# ETV6, sequence (P41212 whole entry): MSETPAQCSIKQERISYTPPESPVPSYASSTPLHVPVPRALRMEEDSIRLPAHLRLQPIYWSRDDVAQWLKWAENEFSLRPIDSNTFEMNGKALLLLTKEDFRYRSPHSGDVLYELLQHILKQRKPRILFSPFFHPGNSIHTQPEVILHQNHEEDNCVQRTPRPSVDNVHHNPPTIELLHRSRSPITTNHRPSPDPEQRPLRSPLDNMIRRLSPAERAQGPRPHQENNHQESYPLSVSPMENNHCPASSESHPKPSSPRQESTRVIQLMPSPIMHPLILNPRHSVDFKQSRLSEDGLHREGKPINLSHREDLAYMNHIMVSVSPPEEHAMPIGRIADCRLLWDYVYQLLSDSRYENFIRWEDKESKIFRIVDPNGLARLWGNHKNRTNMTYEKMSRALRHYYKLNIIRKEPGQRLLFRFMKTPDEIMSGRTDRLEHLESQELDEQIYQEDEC
sequence,measurement,setting,value
CTACTA,binding signal,FEV,"1.27 fold enrichment (6-mer frequency, TF over GST control)"
same,binding signal,ETV5,"1.31 fold enrichment (6-mer frequency, TF over GST control)"
same,binding signal,HSF1,"1.43 fold enrichment (6-mer frequency, TF over GST control)"
same,binding signal,SPIC,"1.4 fold enrichment (6-mer frequency, TF over GST control)"
same,binding signal,ELF4,"1.29 fold enrichment (6-mer frequency, TF over GST control)"
same,binding signal,ELK4,"1.37 fold enrichment (6-mer frequency, TF over GST control)"
same,binding signal,ETV2,"1.23 fold enrichment (6-mer frequency, TF over GST control)"
same,binding signal,ELF3,"1.35 fold enrichment (6-mer frequency, TF over GST control)"
same,binding signal,CRX,"1.36 fold enrichment (6-mer frequency, TF over GST control)"
same,binding signal,ETV1,"1.18 fold enrichment (6-mer frequency, TF over GST control)"
same,binding signal,ERF,"1.35 fold enrichment (6-mer frequency, TF over GST control)"
same,binding signal,ETV3L,"1.29 fold enrichment (6-mer frequency, TF over GST control)"
same,binding signal,ETS2,"1.26 fold enrichment (6-mer frequency, TF over GST control)"
same,binding signal,SPDEF,"1.28 fold enrichment (6-mer frequency, TF over GST control)"
same,binding signal,ETV7,"1.44 fold enrichment (6-mer frequency, TF over GST control)"
same,binding signal,ELF5,"1.24 fold enrichment (6-mer frequency, TF over GST control)"
same,binding signal,ETV3,"1.23 fold enrichment (6-mer frequency, TF over GST control)"
same,binding signal,ETV6,"1.46 fold enrichment (6-mer frequency, TF over GST control)"

# — article PMC7862700, “An all-to-all approach to the identification of sequence-specific readers for epigenetic DNA modifications on cytosine”
